Experiment [1] can be described thus: qHTS assay to identify small molecule agonists of the hypoxia (HIF-1) signaling pathway - cell viability counter screen (AID 1224844; calls by dose curve; note: nearly all actives have a fitted effect of over 50% in size). Summed up: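 Tox21 10K compounds were added to HRE-bla ME-180 cells (0.5% dialyzed FBS) and incubated 17 hrs at 37C; ATP-based CellTiter-Glo luminescence then reported cell viability in the same wells.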
(In general: In qHTS, concentration-response curves come from the screen itself.)

Experiment [2] is described as follows: qHTS assay to identify small molecule agonists of H2AX (AID 1224845; active = well fitted activation curve with a large enough effect in the signal ratio in the repeat runs, not every such curve was filed as active; the % refers to the signal ratio). In outline: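 Phospho-H2AX Ser139 measured by HTRF (ex 320 nm; em 665 and 620 nm) after 24 hr antibody incubation. Compounds, 15 concentrations, 0.76% DMSO, were applied to CHO-K1 cells for 3hr at 37C before lysis.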
Experiment [3] is described as follows: qHTS assay to identify small molecule agonists of the hypoxia (HIF-1) signaling pathway (AID 1224846; active = well fitted activation curve with a large enough effect in the signal ratio in the repeat runs, not every such curve was filed as active; the % refers to the signal ratio). Summed up: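 Steps: seed ME-180 HRE-bla cells (2,000/well, 0.5% dialyzed FBS); incubate 5 hrs at 37C; pin-transfer compounds or DMSO; incubate 17 hrs; add LiveBLAzer B/G substrate CCF4-AM; measure reporter activation by FRET.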
A short description of experiment [4]: qHTS assay to identify small molecule agonists of H2AX - cell viability counter screen (AID 1224847; calls by dose curve; note: nearly all actives have a fitted effect of over 30% in size; note: potency is the fitted concentration of half-maximal effect;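 for activity change, negative = cytotoxicity: wild-type CHO-K1 cells; top concentration of the series differs between compounds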). In outline:
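Counter-screen for viability: CellTiter-Glo ATP luminescence read after 3 h compound treatment (15-point titration, 0.76% DMSO final) of CHO-K1 cells at 37C, with 30 min room-temperature reagent incubation.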

A short description of experiment [5]: qHTS assay to identify small molecule antagonists of the estrogen related receptor (ERR) signaling pathway from Tox21 library (AID 1224848). Note: nearly all actives have a fitted effect of over 50% in size. Note: potency is the fitted concentration of half-maximal effect. Summed up: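 Antagonist-mode screen of the Tox21 10K library in an NTP-provided ERR reporter cell line; 18 h compound exposure at 37 C, luminescence measured with ONE-Glo.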
Experiment [6] can be described thus: qHTS assay to identify small molecule agonists of the estrogen related receptor (ERR) signaling pathway from Tox21 library (AID 1224849; calls by dose curve; note: nearly all actives have a fitted effect of over 15% in size). The note with it: ERR reporter cell line, ONE-Glo luciferase, 18 h; at 92.4 µM (top of the series) unless noted. Summed up:
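Agonist signal is luciferase luminescence from an ERR reporter cell line treated 18 h at 37 C with DMSO-dissolved compounds, read 30 min after ONE-Glo addition at room temperature.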

Experiment [7] in a line: qHTS RealTime-Glo MT Cell Viability Assay in HepG2 cells - 24 hour (AID 1224867). Note: nearly all actives have a fitted effect of over 50% in size. Summed up: (§1)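 Viability was tracked continuously by NanoLuc luminescence from prosubstrate reduced by living HepG2 cells, at successive time points over 40 h of compound exposure. Cells with reagent were preincubated 5 h at 37 °C before compound addition.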
Experiment [8] is described as follows: qHTS RealTime-Glo MT Cell Viability Assay in HEK293 cells - 32 hour (AID 1224868). For activity change, negative = cytotoxic: top concentration of the series differs between compounds. Note: nearly all actives have a fitted effect of over 50% in size. Note: potency is the fitted concentration of half-maximal effect. In outline:
(§2)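 Viability tracked continuously by luminescence as live cells reduce a prosubstrate for NanoLuc; HEK293 cells preincubated 5 h, compound-treated at 37 C, and read at 0, 8, 16, 24, 32 and 40 h.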

Experiment [9] can be described thus: A CellTox Green Cytotoxicity Assay to monitor cytotoxicity in HEK293 cells - 0 hour (AID 1224869). Note: nearly all actives have a fitted effect of over 50% in size. Summed up: (§3)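 Cytotoxicity was tracked continuously in HEK293 cells by a DNA-binding dye excluded from viable cells. Compounds were transferred in DMSO 5 h after seeding; fluorescence was recorded at intervals up to 40 h.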
Experiment [10] in a line: qHTS RealTime-Glo MT Cell Viability Assay in HepG2 cells - 40 hour (AID 1224870). Note: nearly all actives have a fitted effect of over 50% in size. In outline: (§4)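 Real-time viability: cells seeded at 600 per well together with NanoLuc and cell-permeant prosubstrate, compounds added after 5 h incubation. Luminescence tracked at 0, 8, 16, 24, 32 and 40 h of exposure.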
Experiment [11] can be described thus: A CellTox Green Cytotoxicity Assay to monitor cytotoxicity in HEK293 cells - 40 hour (AID 1224871). Note: nearly all actives have a fitted effect of over 45% in size. In outline: as §3
Experiment [12] in a line: qHTS RealTime-Glo MT Cell Viability Assay in HEK293 cells - 16 hour (AID 1224872). In outline:
as §2

Experiment [13] is described as follows: qHTS RealTime-Glo MT Cell Viability Assay in HepG2 cells - 8 hour (AID 1224873). Note: nearly all actives have a fitted effect of over 55% in size. In outline: as §4
The nature of experiment [14]: qHTS RealTime-Glo MT Cell Viability Assay in HEK293 cells - 40 hour (AID 1224874). Note: nearly all actives have a fitted effect of over 50% in size. Note: potency is the fitted concentration of half-maximal effect. The note with it: RealTime-Glo luminescence; max response: stronger effect = lower value. Summed up:
(§5)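 Nonlytic bioluminescent viability monitoring. HEK293 at 600 cells/well with reagent; 5 h settle; compound transfer by pintool; plates held at 37 C and read at set time points.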

A short description of experiment [15]: A CellTox Green Cytotoxicity Assay to monitor cytotoxicity in HEK293 cells - 24 hour (AID 1224875). Note: nearly all actives have a fitted effect of over 45% in size. Summed up: as §3
The nature of experiment [16]: qHTS RealTime-Glo MT Cell Viability Assay in HepG2 cells - 32 hour (AID 1224877). Note: nearly all actives have a fitted effect of over 55% in size. In outline:
as §1

Experiment [17] in a line: A CellTox Green Cytotoxicity Assay to monitor cytotoxicity in HepG2 cells - 24 hour (AID 1224878). Note: nearly all actives have a fitted effect of over 45% in size. In outline:
(§6)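 Real-time, homogeneous cytotoxicity readout: dead-cell DNA staining by CellTox Green in HepG2 monolayers, fluorescence measured at timed intervals up to 40 h of continuous compound exposure.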

A short description of experiment [18]: A CellTox Green Cytotoxicity Assay to monitor cytotoxicity in HepG2 cells - 40 hour (AID 1224879). Note: nearly all actives have a fitted effect of over 40% in size. Summed up: as §6
The nature of experiment [19]: qHTS RealTime-Glo MT Cell Viability Assay in HEK293 cells - 0 hour (AID 1224880). Note: top concentration of the series differs between compounds; nearly all actives have a fitted effect of over 45% in size. In outline:
as §5

The nature of experiment [20]: A CellTox Green Cytotoxicity Assay to monitor cytotoxicity in HepG2 cells - 16 hour (AID 1224876). Note: nearly all actives have a fitted effect of over 45% in size. In outline:
as §6

Structures are written as SMILES. Unmarked numbers belong to inactive results. Inconclusive results are not listed. The source made the active and inactive calls. Unless noted, calls come from the whole dose curve; as a rule, active = well fitted curve in the direction sought with a large enough effect in the repeat runs; inconclusive = weak or mixed curves; inactive = no such curve, though single readings can be large; an effect the other way counts as inactive or inconclusive.
% is set by controls: 0 for no effect and ±100 for the full control effect.

Regarding `OC[C@H]1O[C@@H](OCCc2ccc(O)cc2)[C@H](O)[C@@H](O)[C@@H]1O`, the Potency entry in experiment [1], in experiment [2], in [3], in experiment [4], in [5] and in [7] was “inactive” throughout. Moreover, the Potency result in experiment [8], in experiment [9], in [10], in experiment [11], in experiment [12] and in [13] was “inactive” each time. Also, the Potency entry in experiment [15], in experiment [16], in [17], in [18] and in experiment [19] was “inactive” throughout. In experiment [6], the activity change, positive = activation is 4.76% [at 42.5 µM]. Also, the max response in [14] was 7.46%.
As for `Cc1ncc(CO)c(C=O)c1O`, the Potency result in experiment [1], in experiment [2], in [3], in experiment [4], in experiment [5] and in [7] was “inactive” each time. The Potency entry in experiment [8], in [9], in experiment [10], in [11], in experiment [12] and in experiment [13] was “inactive” throughout. Further, the Potency result in experiment [20], in [16], in experiment [17], in [18] and in experiment [19] was “inactive” each time. For the same molecule, in [6], the activity change, positive = activation was 2.22% [at 42.5 µM]. Further, the max response in experiment [14] was 0.556%.
As for `O=[N+]([O-])c1cccc(S(=O)(=O)O)c1`, the Potency result in [1], in experiment [2], in [3], in experiment [7], in experiment [9] and in experiment [10] was “inactive” throughout. Moreover, the Potency result in experiment [13], in experiment [15], in experiment [20], in experiment [16], in experiment [17] and in experiment [18] was “inactive” in each case. Further, in experiment [19], the Potency entry is “inactive”. Moreover, the Potency in experiment [4] was 45.7 µM (active); in experiment [5], 27.7 µM (active); in experiment [8], 22.2 µM (active); in [14], 17.6 µM (active). Moreover, the activity change, positive = activation in [6] was -46%.
With `CC(CSC(=O)c1ccccc1)C(=O)N1C[C@@H](Sc2ccccc2)C[C@H]1C(=O)O` (stereo partly drawn), the activity change, negative = cytotoxicity in experiment [1] was -3.08% [at 15.8 µM]; in experiment [4], 1.45% [at 31.6 µM]; in experiment [7], 3.68% [at 15.8 µM]; in [12] it was -4.93% [at 15.8 µM]; in [19], -6.47% [at 15.8 µM]. The activation (H2AX phosphorylation) in [2] is 0.449% [at 31.6 µM]. In addition, the activation in experiment [3] is 0.628% [at 15.8 µM]. In addition, the activity, negative = inhibition in experiment [5] was -0.558% [at 19 µM]. Further, the activity change, positive = activation in experiment [6] is -0.059% [at 19 µM]. The activity change, negative = cytotoxic in experiment [8] is -4.06% [at 15.8 µM]; in [10], 2.68% [at 15.8 µM]; in experiment [16] it was 4.17% [at 15.8 µM]. The cytotoxicity in experiment [9] was -0.576% [at 15.8 µM]; in experiment [17] it was -1.93% [at 15.8 µM]. The viability change, negative = cytotoxic in experiment [13] is 1.39% [at 15.8 µM]. Moreover, in experiment [14], the max response is -5.01%. Besides, the activity change in experiment [15] was 3.46% [at 15.8 µM, stronger effect = higher value]. For the same molecule, the cytotoxicity increase in [20] was -2.05% [at 15.8 µM]; in [18], -0.523% [at 15.8 µM].
Regarding `CN(C)C(=O)NC1(c2ccccc2)CCN(CC[C@@]2(c3ccc(F)c(F)c3)CN(C(=O)c3ccccc3)CCO2)CC1`, the Potency entry in experiment [1], in [2], in experiment [3], in [4], in experiment [7] and in [9] was “inactive” each time. Also, the Potency result in experiment [10], in experiment [13], in [15], in experiment [20], in experiment [16] and in [17] was “inactive” throughout. Moreover, the Potency entry in experiment [19] is “inactive”. Also, the activity change, positive = activation in experiment [6] is -22.6%.
For `CCCCOC(=O)CCCCCCCC(=O)OCCCC`, the Potency entry in [1], in [2], in [3], in [4], in experiment [5] and in experiment [7] was “inactive” each time. Besides, the Potency entry in experiment [8], in [9], in experiment [10], in [11], in experiment [12] and in experiment [15] was “inactive” throughout. Besides, the Potency result in experiment [20], in experiment [16], in [17], in [18] and in experiment [19] was “inactive” throughout. Besides, the activity change, positive = activation in [6] is 2.99%. The max response in experiment [14] was 2.76%.

The record behind these values is PubChem BioAssay (Tox21).
